# From PubChem BioAssay (Tox21)
# Inconclusive results are not listed. A call without a number means that no potency is given here. Active and inactive are the calls of the source. Calls follow the shape of the dose curve; as a rule, active = well fitted activation curve with a large enough effect in the repeat runs; inconclusive = weak or mixed curves; inactive = flat fitted curve, though single readings scatter.
# Assay: A CellTox Green Cytotoxicity Assay to monitor cytotoxicity in HepG2 cells - 32 hour (AID 1224883); also: nearly all actives have a fitted effect of over 50% in size
# Conditions: CellTox Green fluorescence; series mostly up to 76.8 µM
# From the text: National Center for Advancing Translational Sciences [NCATS]
# NIH Chemical Genomics Center [NCGC]
# U.S. Environmental Protection Agency [EPA]
# National Institutes of Environmental Health Sciences [NIEHS]
# National Toxicology Program [NTP]
# Cell-based models are critical for drug discovery. Determining the natural cytotoxic effects resulting from test compounds is an essential research activity. A CellTox Green Cytotoxicity Assay to monitor cytotoxicity in real time of continues cell culture during 40 hours of the compound treatment was used to screen Tox21 10K library compounds in HepG2 cells. CellTox Green Cytotoxicity Assay is a nonlytic, homogeneous, biofluorescent method to measure cytotoxicity in cell culture after experimental manipulation. The assay system uses a proprietary asymmetric cyanine dye that is excluded from viable cells but preferentially stains the dead cell's DNA. […] Viable cells produce no appreciable increases in fluorescence. Therefore, the fluorescence signal produced by the binding interaction with dead cell DNA is proportional to cytotoxicity.
# The mixture of HepG2 cell suspension and reagents were dispensed at 600cells/6 ul/well in 1536-well tissue culture treated black solid bottom plates using a Multidrop dispenser. After the assay plates were incubated at a 37 C/5% CO2 incubator for 5 hours, 23 nL of compounds dissolved in DMSO, positive and negative controls was transferred to the assay plate by a pintool work station. The plates were incubated at 37 C for 40 hours. The fluorescence intensity were measured at 0h, 8h, 16h, 24h, 32h and 40h time points using ViewLux plate reader during compound treatment.
# Potency is read from the fitted curve at half-maximal effect.
Compound,Potency,cytotoxicity increase
CN(C)CCOC1=Cc2ccccc2Sc2ccc(Cl)cc21,23.9 µM (active),
CCCCCCCCCCOS(=O)(=O)O,inactive,
C=CCNc1nc(NCC=C)nc(N2CCN(C(c3ccc(F)cc3)c3ccc(F)cc3)CC2)n1,inactive,
O=C(O)c1cccnc1C(=O)O,inactive,
CCCCCCCCCCCC(=O)[O][Sn]([CH2]CCC)([CH2]CCC)[O]C(=O)CCCCCCCCCCC,19 µM (active),
Fc1ccccc1[C@@H](F)COC1CCC(Nc2ncnc3[nH]ncc23)CC1 (stereo not given in full),inactive,
CCOC(=O)[C@@H](C)Oc1ccc(Oc2nc3ccc(Cl)cc3o2)cc1,inactive,
CCCC1C(CC)=CC(CC)=CN1c1ccccc1 (stereo not given),inactive,
CC1CC(O)CC(C)(C)C1 (stereo not given),inactive,
CC(C)(C)C(=O)C(Oc1ccc(Cl)cc1)n1ccnc1 (stereo not given),inactive,
c1cnc2c(n1)CCCC2,43.6 µM (active),
CC(C)=CC=O,inactive,
CC#N,inactive,
O=C(O)Cc1ccc(-c2ccccc2)cc1,inactive,
CCCCCCCC/C=C\CCCCCCCC(=O)OC,inactive,
Cn1c(=O)c2c(ncn2CC(=O)O)n(C)c1=O,inactive,
CO[C@@]12[C@H](COC(N)=O)C3=C(C(=O)C(C)=C(N)C3=O)N1C[C@@H]1N[C@@H]12,8.49 µM (active),
CC(C)C(=O)O,inactive,
CC(Cl)C(Cl)Cl (stereo not given),inactive,
CCOC(=O)CC(=O)C(=O)OCC,inactive,

Compound,Potency,cytotoxicity increase
CC1=CC(=O)CC(C)(C)C1(O)/C=C/C(C)=C\C(=O)O (stereo not given),inactive,
CCN(Cc1cccc(S(=O)(=O)O)c1)c1ccc(C(=C2C=CC(=[N+](CC)Cc3cccc(S(=O)(=O)[O-])c3)C=C2)c2ccccc2)cc1,inactive,
CC1CN(c2cc3c(cc2F)c(=O)c(C(=O)O)cn3-c2ccc(F)cc2F)CCN1 (stereo not given),,0.181% [at 6.97 µM] (inactive)
CC(C)CCCCCOC(=O)CCCCC(=O)OCCCCCC(C)C,inactive,
CC(CCc1ccc2c(c1)OCO2)NN (stereo not given),inactive,
CC(=O)Nc1ccc(N)cc1,inactive,
COc1cc2ncnc(Nc3ccc(F)c(Cl)c3)c2cc1OCCCN1CCOCC1,23.9 µM (active),
NC(=O)Nc1ccc(Cl)c(Cl)c1,inactive,
CCCCOC(=O)CCS,inactive,
CCCOC(=O)c1ccc(C(=O)OCCC)nc1,inactive,
O=C(C(=O)c1ccccc1)c1ccccc1,inactive,
O=Cc1c(Cl)cccc1Cl,inactive,
CCn1cc(C(=O)O)c(=O)c2cc(F)c(N3CCNCC3)nc21,inactive,
Cc1ccc(S(=O)(=O)NC2CCCCC2)cc1,inactive,
Fc1c(F)c(F)c(Br)c(F)c1F,inactive,
O=C(CCCCCCC(=O)Nc1ccccc1)NO,2.68 µM (active),
ON(Cc1ccccc1)Cc1ccccc1,inactive,
CNCCCC1c2ccccc2C=Cc2ccccc21,23.9 µM (active),
COC(=O)c1cc(Cl)ccc1NS(=O)(=O)C(F)(F)F,inactive,
CC(=O)Nc1ccccc1C,inactive,
